Source: PubChem
ATXN2 expr inh: Primary qHTS for Inhibitors of ATXN expression. HEK-293 ATXN2-luciferase reporter, luminescence, 24 h. Potency, µM (titrated, usually from 57 µM), without a hit: at the highest dose activity change, negative = inhibition, usual class: inhibitors. 360,000 compounds, 0.72% hits; also: % is scaled to controls: 0 for no effect and ±100 for the full control effect; nearly all actives have a fitted effect of over 55% in size
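qHTS (up to 57 uM final) was run with 24 h compound exposure of reporter cells at 37 °C. Each well was multiplexed: SteadyGlo luminescence measured ATXN2-luciferase expression after a fluorogenic Gly-Phe-AFC viability readout (25 uM final).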
HepG2 viability: qHTS for Inhibitors of TGF-b: Cytotox Counterscreen | Potency, µM (titrated, usually from 46.1 µM), for inactives: at the highest dose activity change, negative = cytotoxicity, actives largely listed as cytotoxic | HepG2 CAGA-GFP viability, ATP luminescence, 18 h | 410,000 compounds, 0.76% hits
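HepG2 CAGA-GFP cells (1000/well, DMEM with 1% FBS) received compound, then TGF-beta at 500 pg/mL final, and were incubated 18 hours at 37 degrees C. Viability was read by CellTiter-Glo luminescence. Media-only wells were set as complete cell-killing and DMSO as no toxicity.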
S2 tox: Viability Counterscreen for Primary qHTS for Inhibitors of ATXN expression; S2 cells (HEK-293 line with an ATXN2-luciferase reporter) viability, CellTiter-Fluor protease fluorescence, 24 h; Potency, µM (top dose mostly 56.7 µM), usual class: cytotoxic; 400,000 compounds, 0.49% hits; AID 651635, 2014; also: nearly all actives have a fitted effect of over 40% in size
RORgamma inh: qHTS for inhibitors of ROR gamma transcriptional activity; Potency, µM (titrated, usually from 53.6 µM), inactives show at the highest dose activity change, negative = inhibition, most hits filed as inhibitors; 310,000 compounds, 5.4% hits; Drosophila S2 Gal4-RORgamma UAS-luciferase reporter, 20 h; also: % is scaled to controls: 0 for no effect and ±100 for the full control effect; nearly all actives have a fitted effect of over 60% in size
Target sequence (P51450 whole entry, looked up, the tested form may be a part): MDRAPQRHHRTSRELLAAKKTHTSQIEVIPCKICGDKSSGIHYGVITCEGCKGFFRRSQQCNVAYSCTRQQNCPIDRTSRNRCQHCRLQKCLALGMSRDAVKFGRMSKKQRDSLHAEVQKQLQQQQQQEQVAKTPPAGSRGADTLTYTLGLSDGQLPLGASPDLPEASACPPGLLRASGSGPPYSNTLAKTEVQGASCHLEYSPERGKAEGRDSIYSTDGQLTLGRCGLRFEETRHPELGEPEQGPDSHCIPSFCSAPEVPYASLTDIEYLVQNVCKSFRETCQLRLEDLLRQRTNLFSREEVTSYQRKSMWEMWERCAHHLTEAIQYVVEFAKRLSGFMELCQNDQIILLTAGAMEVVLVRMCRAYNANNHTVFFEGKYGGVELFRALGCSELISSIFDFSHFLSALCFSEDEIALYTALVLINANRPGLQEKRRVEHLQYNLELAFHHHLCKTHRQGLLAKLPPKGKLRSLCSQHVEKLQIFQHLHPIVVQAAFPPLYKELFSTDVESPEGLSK
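Luciferase reporter read in Schneider cells carrying Gal4-RORγ (mouse) and UAS-Photinus luciferase; cells given compound 1 h before 700 uM copper sulfate induction, then incubated 20 h at ambient temperature.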
VP16 counter: VP16 counterscreen qHTS for inhibitors of ROR gamma transcriptional activity; Potency, µM (highest dose often 53.6 µM), inactives show at the highest dose activity, negative = inhibition, hits mostly inhibitors; Drosophila S2 Gal4-VP16 UAS-luciferase, luminescence, 20 h; 310,000 compounds, 3.5% hits;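 also: Gal4-VP16 expression switched on by copper sulfate through the metallothionein promoter; % is scaled to controls: 0 for no effect and ±100 for the full control effect; nearly all actives have a fitted effect of over 50% in size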
TGFb SMAD3 inh: qHTS for Inhibitors of TGF-b | HepG2 CAGA-GFP TGF-b/SMAD3 reporter, GFP fluorescence, 18 h; TGF-beta stimulated, 500 pg/mL final | Potency, µM (highest dose often 46.1 µM), without a hit: at the highest dose activity, negative = inhibition, usual class: inhibitors | 410,000 compounds, 1.2% hits | AID 588855, 2011; also: % is scaled to controls: 0 for no effect and ±100 for the full control effect; nearly all actives have a fitted effect of over 65% in size
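HEPG2 CAGA-GFP reporter cells (1000/well, DMEM with 1% FBS) received compounds, then recombinant TGF-beta at 500 pg/mL final for 18 hours at 37 degrees C. Per-cell GFP summed per well was normalised to unstimulated and stimulated DMSO controls before curve fitting.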
Numbers without * were called inactive; i = inactive; ? = inconclusive; nt = no result given. Most compounds without a hit are left out; they make up all but 6.3% or so of the library. Calls follow the shape of the dose curve; as a rule, active = well fitted curve in the direction sought with a large enough effect; inconclusive = small, poorly fitted or top-dose-only effect, or another doubt; inactive = no such curve, though single readings can be large; an effect the other way counts as inactive or inconclusive. Potency is read from the fitted curve at half-maximal effect.

SMILES	ATXN2 expr inh	HepG2 viability	S2 tox	RORgamma inh	VP16 counter	TGFb SMAD3 inh
COc1ccccc1NC(=S)NCc1ccccn1	5.5%	-25.8%	i	?	?	-21.0%
Cc1ccc(Sc2cc(C)nc(-c3ccccn3)n2)cc1	?	-19.3%	i	0.355µM*	3.16µM*	-22.0%
CC(=O)c1sc(NC(=O)C2(F)C(F)(F)C(F)(F)C(F)(F)C(F)(F)C2(F)F)nc1C	6.31µM*	-46.4%	?	3.98µM*	3.55µM*	2.82µM*
O=C1C=CC(=O)N1CCCCCCN1C(=O)C=CC1=O	?	-109.6%	nt	3.16µM*	0.891µM*	4.47µM*
CC1(C)CC(=O)C2=C(C1)NC(Nc1nc3ccccc3o1)=NC2c1ccccn1 (configuration not stated)	nt	-20.5%	i	3.55µM*	1.12µM*	-0.6%
Cc1nc2c(C(=O)NCCc3ccc(Cl)cc3)cnn2c(C)c1Cc1c(F)cccc1Cl	nt	-8.1%	nt	nt	nt	-20.3%
Cc1cc(C2N=C(N)Nc3nc4ccccc4n32)c(C)n1-c1ccccc1Cl (configuration not stated)	-10.0%	-41.2%	i	-27.5%	-4.5%	11.2µM*
O=C(CCc1ccccc1)NNC(=S)NC(=O)c1ccccc1	?	-5.2%	i	4.47µM*	?	?
CC1CC(C)(C)NC(=S)N1CCC(=O)N1c2ccccc2CC1C (configuration not stated)	2.6%	-21.6%	i	3.98µM*	17.8µM*	-11.2%
O=C(CCCOc1ccc(Cl)cc1Cl)Nc1ccccc1C(=O)O	174.2%	0.6%	i	8.1%	-11.7%	-5.6%
CN(CCC#N)C(=S)NC(=O)c1ccc(S(=O)(=O)N2CCOCC2)cc1	nt	-10.8%	i	5.01µM*	?	-28.0%
CC1(C)CC(=O)C(C=NCc2ccccn2)=C(O)C1	2.7%	-12.8%	i	7.08µM*	15.8µM*	8.0%
CSc1nsc(NC(=O)Cc2ccccc2)n1	40.3%	-28.4%	i	?	7.08µM*	-12.9%
O=C(c1ccccc1F)N1CCN(c2ccc([N+](=O)[O-])c3ncccc23)CC1	2.4%	-19.6%	i	?	?	-25.6%
CCOC(=O)C1CCN(C(c2ccc(C)cc2)c2sc3nc(-c4ccco4)nn3c2O)CC1 (configuration not stated)	12.2%	-2.1%	?	nt	nt	3.1%
NC(CC(=O)Nc1ccc(Oc2cc(F)c(F)cc2Br)cc1)C(=O)O (configuration not stated)	nt	nt	nt	15.7%	0.2%	nt
O=C(CN1C(=O)COc2ccc(S(=O)(=O)N3CCCCC3)cc21)NCCc1ccc(Cl)cc1	nt	-5.3%	nt	nt	nt	?
C=CCOc1ccc(C2NC(=S)NC3=C2CCc2ccccc23)cc1 (configuration not stated)	-3.6%	-17.9%	i	3.55µM*	12.6µM*	-20.4%
COc1cccc(NC(=S)NCc2ccc(F)cc2)c1	10.9%	-16.8%	?	?	7.08µM*	-0.1%
Fc1cccc2sc(Nc3nc4cc5c(cc4s3)OCCO5)nc12	88.4%	0.8%	i	5.62µM*	11.2µM*	-3.6%
Cc1cccc(NC(=S)N/N=C/c2ccc3c(c2)OCO3)c1	33.2%	-15.1%	i	-4.8%	-14.9%	-22.0%
CC(=O)c1sc(NC(=O)C=C(C)C)nc1C	43.7%	-25.4%	i	21.8%	10.4%	-2.9%
O=C(c1cccc(N2CCCC2=O)c1)N1CCN(c2ccccc2)CC1	7.5%	8.9%	i	3.1%	-4.0%	-3.6%
COc1ccc2c(c1)CCC1=C2NC(=S)NC1c1ccc(N(C)C)cc1 (configuration not stated)	-22.5%	-21.8%	nt	2.82µM*	3.55µM*	-22.4%
Cc1ccc(Nc2nc(NCc3ccco3)nc3nccnc23)cc1Cl	nt	-0.6%	nt	nt	nt	-3.9%
SMILES	ATXN2 expr inh	HepG2 viability	S2 tox	RORgamma inh	VP16 counter	TGFb SMAD3 inh
CC(C)C[C@H]1CN([C@@H](Cc2ccc(O)cc2)CN2CCC[C@@H]2CN2C(=S)NC[C@@H]2Cc2ccccc2)C(=S)N1CC1CCCCC1	0.0%	-29.7%	?	nt	nt	11.2µM*
CC(NC(=O)Cn1ncc2c3ccccc3n(Cc3ccc(F)cc3)c2c1=O)c1ccccc1 (configuration not stated)	11.4%	-22.2%	i	nt	nt	?
O=C(CCCN1C(=O)/C(=C/c2ccccc2Cl)SC1=S)NNC(=O)c1cccnc1	?	-1.0%	i	17.5%	-14.2%	-5.4%
O=C(c1cc(COc2cccc(C(F)(F)F)c2)on1)N1CCC(c2ccncc2)CC1	14.1µM*	-42.6%	?	-6.4%	-2.3%	?
COCCn1c(SCC(=O)NC2(C#N)CCCCC2)nc2ccccc2c1=O	-4.0%	-16.0%	i	nt	nt	-16.9%
Cc1ccc2c(c1)CCC2=O	nt	0.1%	nt	nt	nt	3.0%
COc1ccc(-c2ccc(-c3noc(-c4cccc(OC)c4)n3)c(OC)n2)cc1	-26.8%	-24.8%	i	0.355µM*	?	0.1%
COc1ccc(Cl)cc1NC(=O)CSc1ccc(-c2sc(C)nc2C)nn1	nt	-4.7%	nt	nt	nt	-10.8%
O=C(N/N=C\c1cccc(F)c1)c1ccc(-c2ccccc2)cc1	1.5%	-15.3%	i	0.7%	2.0%	-24.3%
O=C(N/N=C1\CC(c2ccccc2)Oc2ccccc21)c1ccc(O)cc1 (configuration not stated)	-10.9%	-19.2%	i	-38.1%	?	-28.3%
O=S(=O)(c1ccc(NC(=S)N/N=C/c2ccc(Oc3ccccc3)cc2)cc1)N1CCOCC1	-19.7%	3.8%	i	0.501µM*	-6.0%	-1.9%
COc1ccc(Cl)cc1NC(=O)C/C(C)=N/NC(=O)c1ccc(O)cc1	-3.9%	3.3%	i	8.91µM*	?	?
CN1C(=S)SC(C)(NO)C1(C)C (configuration not stated)	-9.0%	-50.1%	i	15.8µM*	?	8.9%
COc1cccc(/C=C2/Sc3ccc(C(=O)NCCN4CCCCCC4)cc3NC2=O)c1	nt	15.8µM*	?	?	?	10µM*
Cc1c(C(=O)O/N=C(\N)c2ccccn2)cccc1[N+](=O)[O-]	-19.0%	9.7%	i	-38.2%	-21.1%	35.5%
COCCNC(=O)c1c(NC(=O)c2cc(=O)c3cc(C)cc(C)c3o2)sc2c1CCCC2	1.4%	-0.6%	i	nt	nt	1.4%
O=C1/C(=C/c2ccc(C(=O)O)cc2)CCC/C1=C\c1ccc(C(=O)O)cc1	-2.0%	6.1%	?	-16.6%	1.6%	-5.1%
COc1ccc(CN2C(=O)C(CC(=O)NC(c3ccccc3)c3ccccc3)CC(C(=O)N(C(C)C)C(C)C)=C2C)cc1 (configuration not stated)	?	-35.3%	?	nt	nt	?
O=C(CCCn1c(=O)c2sccc2n(Cc2ccc(Cl)cc2)c1=O)NCc1ccc2c(c1)OCO2	nt	3.3%	nt	nt	nt	-7.0%
